Screening results: PubChem BioAssay, National Center for Advancing Translational Sciences (NCATS)
DT40 TDP1 no CPT: qHTS for Inhibitors of human tyrosyl-DNA phosphodiesterase 1 (TDP1): qHTS in cells in absence of CPT; Potency, µM (highest dose often 46.2 µM), for the others: at the top dose activity change, negative = growth inhibition, most hits filed as inhibitors; actives 15% (n = 420,000); DT40 Tdp1-/- hTDP1 cells, no CPT, ATP luminescence, 48 h; AID 686978, 2013; further: potency means the concentration at half of the fitted maximal effect; on the % scale 0 is the no-effect control and ±100 the full control effect; nearly all actives have a fitted effect of over 55% in size
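Stably hTDP1-transfected Tdp1-null chicken DT40 cells were treated with library compounds minus camptothecin and grown for at least 48 hr at 37 °C, after which cellular ATP was quantified by luminescence.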
HepG2 viability: kills HepG2 cells in TGF-b inhibitor counter-screen. actives 0.76% (n = 410,000). HepG2 CAGA-GFP viability, ATP luminescence, 18 h. Potency, µM (titrated, usually from 46.1 µM), without a hit: at the top dose activity change, negative = cytotoxicity, most hits filed as cytotoxic. AID 588856; further: potency means the concentration at half of the fitted maximal effect
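HepG2 CAGA-GFP cells (1000/well, DMEM with 1% FBS) received compound, then TGF-beta at 500 pg/mL final, and were incubated 18 hours at 37 degrees C. Viability was read by CellTiter-Glo luminescence. Media-only wells were set as complete cell-killing and DMSO as no toxicity.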
TGFb inhibitor: TGF-b pathway inhibition; HepG2 CAGA-GFP TGF-b/SMAD3 reporter, GFP fluorescence, 18 h; TGF-beta stimulated, 500 pg/mL final; Potency, µM (doses to about 46.1 µM), inactives show at the top dose activity, negative = inhibition, hits mostly inhibitors; actives 1.2% (n = 410,000); AID 588855; further: potency means the concentration at half of the fitted maximal effect; on the % scale 0 is the no-effect control and ±100 the full control effect; nearly all actives have a fitted effect of over 65% in size
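GFP signal (ex488/em500-530) from TGF-beta-stimulated HEPG2 CAGA-GFP cells, 500 pg/mL final, 18 h at 37 degrees C in DMEM plus 1% FBS, normalized to unstimulated and DMSO-stimulated controls.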
DT40 TDP1 CPT: DT40-hTDP1 cell growth loss with CPT | chicken DT40 Tdp1-/-;hTDP1 cells + 20 nM CPT, ATP luminescence, 48 h | Potency, µM (doses to about 46.2 µM), inactives show at the highest dose activity change, negative = growth inhibition, most hits filed as inhibitors | actives 12% (n = 420,000) | AID 686979; further: potency means the concentration at half of the fitted maximal effect; on the % scale 0 is the no-effect control and ±100 the full control effect; nearly all actives have a fitted effect of over 55% in size
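Chicken DT40 Tdp1-/- cells stably complemented with human TDP1 were seeded at 400 cells/well in medium containing 20 nM camptothecin, exposed to pin-transferred compounds, and grown at 37 °C for at least 48 hr. Viability was read as ATP luminescence.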
TDP1 inh: inhibitors of human tyrosyl-DNA phosphodiesterase TDP1; Q9NUW8; recombinant TDP1, AlphaScreen DNA substrate cleavage; Potency, µM (highest dose often 130 µM), inactives show at the highest dose activity change, negative = inhibition, most hits filed as inhibitors; actives 0.28% (n = 350,000); AID 485290; further: potency means the concentration at half of the fitted maximal effect; on the % scale 0 is the no-effect control and ±100 the full control effect; nearly all actives have a fitted effect of over 40% in size
Target sequence (Q9NUW8 whole entry, looked up): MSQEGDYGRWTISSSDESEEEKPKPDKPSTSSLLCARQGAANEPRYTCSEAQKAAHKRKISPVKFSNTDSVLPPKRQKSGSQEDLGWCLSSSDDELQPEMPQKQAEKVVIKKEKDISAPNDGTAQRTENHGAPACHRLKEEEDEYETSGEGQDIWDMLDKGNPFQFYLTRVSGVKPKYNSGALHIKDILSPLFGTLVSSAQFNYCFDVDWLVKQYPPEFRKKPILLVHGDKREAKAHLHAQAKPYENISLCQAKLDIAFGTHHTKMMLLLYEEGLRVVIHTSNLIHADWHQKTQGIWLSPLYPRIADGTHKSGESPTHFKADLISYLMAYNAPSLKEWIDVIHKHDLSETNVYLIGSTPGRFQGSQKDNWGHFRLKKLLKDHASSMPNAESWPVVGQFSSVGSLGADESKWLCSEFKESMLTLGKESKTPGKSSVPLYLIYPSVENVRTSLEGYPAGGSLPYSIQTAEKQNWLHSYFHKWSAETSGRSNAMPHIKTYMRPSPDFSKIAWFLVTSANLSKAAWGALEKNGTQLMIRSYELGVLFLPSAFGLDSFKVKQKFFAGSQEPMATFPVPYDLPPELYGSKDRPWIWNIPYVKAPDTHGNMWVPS
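Recombinant human Tdp1 (E. coli-expressed, 1 nM final) preincubated with compounds 15 min at room temperature, then 5'-biotin/3'-phosphotyrosine-FITC DNA substrate (15 nM final) added for 5 min. AlphaScreen beads (10 ug/ml final) added 10 min; cleavage lowers signal.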
IL-1B inflam inh: blocks inflammasome-driven IL-1 beta release; AID 743279; activity change, % at 57.5 µM; actives 4.7% (n = 360,000); THP-1 LPS/ATP IL-1B secretion, AlphaLISA, 16 h; hits give low values; in the data active means activity change below about -50%; inconclusive means mostly about -30% to -49%; further: on the % scale 0 is the no-effect control and ±100 the full control effect
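THP-1 cells pretreated 1 hr with compounds (up to 57.5 uM final), then stimulated with LPS (250 ng/mL final) plus ATP (1.25 mM final); secreted IL-1B measured by AlphaLISA after 16 hr, decreased signal indicating inhibition.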
An asterisk follows results filed as active; ? = inconclusive; . = not tested or not shown; [ ] = another dose, or the depositor's remark. In the library only some 19% were active in any assay of this set; here they are far more common. Unless noted, the call rests on the fitted dose curve; in most records, active means well fitted curve in the direction sought with a large enough effect; inconclusive means small, poorly fitted or top-dose-only effect, or another doubt; inactive means no such curve, though single readings can be large; an effect the other way counts as inactive or inconclusive.

SMILES	DT40 TDP1 no CPT	HepG2 viability	TGFb inhibitor	DT40 TDP1 CPT	TDP1 inh	IL-1B inflam inh
S=c1[nH]c2ccccc2s1	?	.	.	?	9.2%	.
O=S(=O)(NC1CC2CCC1C2)c1ccc(Br)s1 (stereo not drawn)	23.1µM*	2.5%	?	?	-2.2%	9.7
COc1ccc(CC2(CO)CCN(Cc3cnn(-c4ccccc4OC)c3)CC2)cc1	10.3µM*	-15.4%	-6.8%	?	0.0%	-9.1
COC(=O)c1ccc(NC(=O)CN(C)Cc2cccc(F)c2)cc1	13µM*	0.4%	-16.6%	-18.9%	-2.6%	-105.4*
Cc1ccc(-c2csc(NC(=O)N3CCOCC3)n2)cc1	?	11.5%	-6.5%	?	2.4%	-23.9
CC/C(=C/c1ccccc1OC)c1cc(-c2ccccc2)cc2oc3ccccc3c12	?	9.3%	-4.3%	?	.	.
O=C(CCCOc1ccccc1)N1CCN(c2ccc(F)cc2)CC1	18.4µM*	-16.0%	-7.5%	?	0.0%	-16.4
O=C(Nc1ccc([N+](=O)[O-])cc1)OC1CCS(=O)(=O)C1 (stereo not drawn)	-21.7%	.	.	-16.3%	.	35.2
O=C(NNC(=O)c1cccc(S(=O)(=O)N2CCc3ccccc32)c1)c1ccccc1	5.17µM*	-10.5%	-23.7%	?	-0.6%	29.8
CCCc1cc(=O)oc2c3c(cc(OCC(=O)NCc4ccncc4)c12)OC(C)(C)CC3	20.6µM*	-27.4%	-2.1%	6.51µM*	.	?
CCOc1ccc(OCCn2c(S(=O)(=O)O)nc3c(N)ncnc32)cc1	18.3%	5.1%	-5.5%	-5.3%	.	3.0
COc1ccc(-n2nc(C(=O)N3CCN(c4ccccc4OC)CC3)c3c4ccccc4n(C)c3c2=O)cc1Cl	-25.3%	-25.0%	-0.5%	-19.2%	-4.7%	.
CCn1cc(C(=O)NCCc2ccccc2)c(=O)c2cc(S(=O)(=O)N(C)C3CCCCC3)ccc21	-3.8%	0.9%	0.6%	5.4%	-2.3%	.
COc1cc(CN2CCNC(=O)C2CC(=O)NCCCC2CCCC2)cc(OC)c1 (stereo not drawn)	1.9%	-9.0%	-13.7%	-4.7%	5.8%	-25.3
CN(C)c1cc2c3ccccc3ccc2c2ccccc12	15.8µM*	-45.2%	-18.1%	?	.	.
CCC(c1nnnn1Cc1ccco1)N(Cc1ccccc1OC)Cc1cc2cc(C)ccc2[nH]c1=O (stereo not drawn)	23.1µM*	6.2%	3.8%	?	2.0%	-12.2
C=CC[C@@H]1C=C[C@@H](O/N=C\[C@@H](NS(=O)(=O)c2ccc(C)cc2)[C@H](C)/C=C\CC(=O)OC)[C@@H](CO)O1	.	.	.	.	0.5%[21 µM]	.
Cc1ccc(C(=O)NCC(c2cccs2)S(=O)(=O)c2cccs2)cc1 (stereo not drawn)	9.2µM*	-24.2%	?	20.6µM*	5.2%	.
COc1ccc(C(CC(=O)Nc2cc(OC)c(OC)c(OC)c2)N2Cc3ccccc3C2=O)cc1 (stereo not drawn)	23.1µM*	-17.0%	-1.2%	23.1µM*	8.5%	.
O=C(CSc1nnc(-c2cccnc2)o1)Nc1cccc(F)c1	-23.3%	-4.4%	1.2%	-5.2%	0.2%	3.2
